What all share (experiment): DAPPL (digital affinity profiling via proximity ligation, sequencing); 10 mM Tris-HCl pH 7.5, 50 mM NaCl, 1 mM DTT, 4% glycerol, room temperature, 30 min; GST-TFs on glutathione beads, 16-mer random dsDNA library, 0.1% formaldehyde crosslink after washing; high values mean tight binding
In experiment [1] the target is T1, FEV (Homo sapiens, UniProt Q99581 1-238).
T1 sequence: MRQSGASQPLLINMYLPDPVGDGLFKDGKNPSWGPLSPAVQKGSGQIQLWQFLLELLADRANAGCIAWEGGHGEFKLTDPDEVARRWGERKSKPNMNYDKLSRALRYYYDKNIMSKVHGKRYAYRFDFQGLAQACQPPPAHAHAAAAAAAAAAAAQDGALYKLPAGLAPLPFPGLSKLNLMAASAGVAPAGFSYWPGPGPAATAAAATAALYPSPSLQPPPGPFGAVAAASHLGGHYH
As to conditions: protein: recombinant; tags: N-terminal GST; dsDNA, one strand shown. The method, boiled down: (§1)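 Human transcription factors carrying a GST fusion were produced in yeast, bound to glutathione beads, tagged with DNA barcodes and pooled together with a tag-only sample. Each pool was held with 200 nmole of a random double-stranded 16-mer DNA library in Tris/NaCl/DTT/glycerol buffer for 30 min at room temperature, then washed, crosslinked in 0.1% formaldehyde, proximity-ligated with BsaI/T4 ligase (1 h, 37 °C), PCR-amplified and sequenced on an Illumina NextSeq500. Binding signal is the read frequency of each hexamer for a given factor divided by its frequency in the tag-only sample.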

For experiment [2], the target named is ETV5 (Homo sapiens, UniProt P41161 1-510). As to conditions: protein: recombinant; tags: N-terminal GST; dsDNA, one strand shown. The method, boiled down:
as §1

Experiment [3] concerns the target HSF1 (Homo sapiens, UniProt Q00613 1-529). As to conditions: protein: recombinant; tags: N-terminal GST; chain copies: 3; dsDNA, one strand shown. The method, boiled down:
as §1

For experiment [4], the target named is T2, SPIC (Homo sapiens, UniProt Q8N5J4 1-248).
T2 sequence: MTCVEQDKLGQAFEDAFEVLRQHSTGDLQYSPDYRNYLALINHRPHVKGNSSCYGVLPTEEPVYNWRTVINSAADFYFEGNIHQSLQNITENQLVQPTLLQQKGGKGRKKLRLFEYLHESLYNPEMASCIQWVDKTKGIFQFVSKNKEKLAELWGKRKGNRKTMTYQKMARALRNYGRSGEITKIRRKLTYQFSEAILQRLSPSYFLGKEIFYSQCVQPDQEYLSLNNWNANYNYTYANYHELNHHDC
The settings on record: protein: recombinant; tags: N-terminal GST; dsDNA, one strand shown. The method in brief:
as §1

In experiment [5] the target is ELF4 (Homo sapiens, UniProt Q99607 1-663). As to conditions: protein: recombinant; tags: N-terminal GST; dsDNA, one strand shown. The method in brief: as §1
Experiment [6] addresses T3, ELK4 (Homo sapiens, UniProt P28324-2 1-405).
T3 sequence: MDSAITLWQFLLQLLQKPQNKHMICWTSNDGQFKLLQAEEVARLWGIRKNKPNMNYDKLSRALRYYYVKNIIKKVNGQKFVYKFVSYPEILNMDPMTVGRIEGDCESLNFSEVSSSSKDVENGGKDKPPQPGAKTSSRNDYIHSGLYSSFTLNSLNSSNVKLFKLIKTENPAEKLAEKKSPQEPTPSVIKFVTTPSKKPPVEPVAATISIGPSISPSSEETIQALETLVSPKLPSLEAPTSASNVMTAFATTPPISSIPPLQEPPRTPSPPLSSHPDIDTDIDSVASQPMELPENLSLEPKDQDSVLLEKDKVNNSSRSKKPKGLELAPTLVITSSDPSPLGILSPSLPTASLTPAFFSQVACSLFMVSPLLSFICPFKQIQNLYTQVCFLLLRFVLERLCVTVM
As to conditions: protein: recombinant; tags: N-terminal GST; dsDNA, one strand shown. The method, boiled down:
as §1

For experiment [7], the target named is T4, ETV2 (Homo sapiens, UniProt O00321 1-342).
T4 sequence: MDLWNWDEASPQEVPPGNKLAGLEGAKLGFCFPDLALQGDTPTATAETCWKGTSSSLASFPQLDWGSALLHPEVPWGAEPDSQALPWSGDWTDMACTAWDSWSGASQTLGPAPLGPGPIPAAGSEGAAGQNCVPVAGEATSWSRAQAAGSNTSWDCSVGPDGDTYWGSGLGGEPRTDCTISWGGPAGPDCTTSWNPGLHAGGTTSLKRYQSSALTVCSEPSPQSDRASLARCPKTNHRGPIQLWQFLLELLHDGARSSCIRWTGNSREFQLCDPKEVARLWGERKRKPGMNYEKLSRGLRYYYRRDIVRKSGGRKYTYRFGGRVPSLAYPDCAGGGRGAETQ
The settings on record: protein: recombinant; tags: N-terminal GST; dsDNA, one strand shown. The method, boiled down: as §1

The target in experiment [8] is T5, ELF3 (Homo sapiens, UniProt P78545 1-371).
T5 sequence: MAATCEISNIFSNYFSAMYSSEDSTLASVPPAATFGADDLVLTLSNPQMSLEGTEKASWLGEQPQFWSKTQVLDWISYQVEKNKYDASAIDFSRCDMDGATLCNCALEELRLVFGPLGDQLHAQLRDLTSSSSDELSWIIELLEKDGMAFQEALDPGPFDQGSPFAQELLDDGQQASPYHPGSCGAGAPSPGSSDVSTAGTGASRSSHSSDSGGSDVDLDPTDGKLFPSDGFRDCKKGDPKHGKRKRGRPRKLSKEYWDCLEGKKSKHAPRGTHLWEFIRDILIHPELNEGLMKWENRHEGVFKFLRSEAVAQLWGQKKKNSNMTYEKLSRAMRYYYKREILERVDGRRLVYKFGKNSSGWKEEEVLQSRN
As to conditions: protein: recombinant; tags: N-terminal GST; dsDNA, one strand shown. The method, boiled down: as §1

The target of experiment [9] is CRX (Homo sapiens, UniProt O43186 1-299). As to conditions: protein: recombinant; tags: N-terminal GST; dsDNA, one strand shown. The method, boiled down: as §1
Experiment [10] addresses ETV1 (Homo sapiens, UniProt P50549 1-477). As to conditions: protein: recombinant; tags: N-terminal GST; dsDNA, one strand shown. The method, boiled down: as §1
Experiment [11] deals with T6, ERF (Homo sapiens, UniProt P50548 1-548).
T6 sequence: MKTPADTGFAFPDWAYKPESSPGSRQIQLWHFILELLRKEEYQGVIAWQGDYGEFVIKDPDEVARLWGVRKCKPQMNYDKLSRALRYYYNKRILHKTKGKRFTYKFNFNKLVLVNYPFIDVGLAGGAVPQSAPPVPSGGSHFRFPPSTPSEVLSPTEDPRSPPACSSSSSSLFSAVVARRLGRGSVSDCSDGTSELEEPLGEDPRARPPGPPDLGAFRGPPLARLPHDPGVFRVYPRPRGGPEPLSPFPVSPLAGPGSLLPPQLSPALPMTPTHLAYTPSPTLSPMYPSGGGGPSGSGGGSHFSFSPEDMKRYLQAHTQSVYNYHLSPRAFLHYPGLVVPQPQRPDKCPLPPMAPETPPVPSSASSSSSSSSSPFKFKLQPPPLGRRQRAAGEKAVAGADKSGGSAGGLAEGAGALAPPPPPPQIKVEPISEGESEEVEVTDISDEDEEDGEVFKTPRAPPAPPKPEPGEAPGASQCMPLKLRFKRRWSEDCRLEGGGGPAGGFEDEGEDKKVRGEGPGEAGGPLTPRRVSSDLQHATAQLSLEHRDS
As to conditions: protein: recombinant; tags: N-terminal GST; dsDNA, one strand shown. The method in brief:
as §1

Experiment [12] addresses T7, ETV3L (Homo sapiens, UniProt Q6ZN32 1-361).
T7 sequence: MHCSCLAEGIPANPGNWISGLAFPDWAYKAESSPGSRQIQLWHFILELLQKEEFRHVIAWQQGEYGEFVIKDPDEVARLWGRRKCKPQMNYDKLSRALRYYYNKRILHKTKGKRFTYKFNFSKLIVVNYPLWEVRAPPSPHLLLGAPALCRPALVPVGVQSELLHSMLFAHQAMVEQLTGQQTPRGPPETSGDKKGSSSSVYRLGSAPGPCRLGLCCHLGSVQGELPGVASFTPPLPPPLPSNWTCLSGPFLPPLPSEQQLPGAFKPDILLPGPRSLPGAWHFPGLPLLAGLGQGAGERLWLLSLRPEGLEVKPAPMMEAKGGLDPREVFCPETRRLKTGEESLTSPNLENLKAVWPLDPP
As to conditions: protein: recombinant; tags: N-terminal GST; dsDNA, one strand shown. The method in brief: as §1

Experiment [13] concerns the target T8, ETS2 (Homo sapiens, UniProt P15036 1-469).
T8 sequence: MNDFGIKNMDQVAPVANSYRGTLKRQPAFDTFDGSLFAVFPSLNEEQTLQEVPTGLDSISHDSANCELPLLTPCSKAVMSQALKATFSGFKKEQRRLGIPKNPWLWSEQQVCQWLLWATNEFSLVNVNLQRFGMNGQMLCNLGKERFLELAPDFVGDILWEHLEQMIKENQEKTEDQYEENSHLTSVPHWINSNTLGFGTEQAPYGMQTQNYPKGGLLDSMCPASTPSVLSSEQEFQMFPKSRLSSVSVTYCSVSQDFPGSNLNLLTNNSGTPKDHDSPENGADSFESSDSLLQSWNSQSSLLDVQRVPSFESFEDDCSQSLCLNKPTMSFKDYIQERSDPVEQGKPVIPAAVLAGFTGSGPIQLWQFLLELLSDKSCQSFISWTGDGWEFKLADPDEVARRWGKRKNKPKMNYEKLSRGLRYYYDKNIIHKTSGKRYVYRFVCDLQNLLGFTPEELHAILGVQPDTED
The settings on record: protein: recombinant; tags: N-terminal GST; dsDNA, one strand shown. The method in brief:
as §1

Experiment [14] has as its target T9, SPDEF (Homo sapiens, UniProt O95238 1-335).
T9 sequence: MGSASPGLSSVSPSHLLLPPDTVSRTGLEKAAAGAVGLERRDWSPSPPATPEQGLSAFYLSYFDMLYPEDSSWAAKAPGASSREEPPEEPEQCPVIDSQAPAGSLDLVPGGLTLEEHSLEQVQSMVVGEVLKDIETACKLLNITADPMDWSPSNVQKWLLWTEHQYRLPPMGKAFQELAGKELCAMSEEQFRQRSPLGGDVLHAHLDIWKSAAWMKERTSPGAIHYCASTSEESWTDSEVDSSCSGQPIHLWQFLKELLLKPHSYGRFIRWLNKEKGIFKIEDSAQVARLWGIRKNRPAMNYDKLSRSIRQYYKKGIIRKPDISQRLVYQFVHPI
As to conditions: protein: recombinant; tags: N-terminal GST; dsDNA, one strand shown. The method, boiled down:
as §1

The target of experiment [15] is T10, ETV7 (Homo sapiens, UniProt Q9Y603 1-341).
T10 sequence: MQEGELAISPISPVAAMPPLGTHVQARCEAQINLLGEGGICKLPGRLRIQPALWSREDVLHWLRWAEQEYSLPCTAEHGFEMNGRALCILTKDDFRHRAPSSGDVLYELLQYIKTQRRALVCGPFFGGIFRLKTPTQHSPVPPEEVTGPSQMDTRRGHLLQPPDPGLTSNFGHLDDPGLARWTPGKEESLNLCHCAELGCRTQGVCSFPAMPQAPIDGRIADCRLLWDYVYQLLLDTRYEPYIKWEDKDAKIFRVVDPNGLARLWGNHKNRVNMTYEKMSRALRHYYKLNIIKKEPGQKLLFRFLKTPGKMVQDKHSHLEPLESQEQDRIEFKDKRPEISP
The settings on record: protein: recombinant; tags: N-terminal GST; dsDNA, one strand shown. The method in brief: as §1

In experiment [16] the target is T11, ELF5 (Homo sapiens, UniProt Q9UKW6-2 1-255).
T11 sequence: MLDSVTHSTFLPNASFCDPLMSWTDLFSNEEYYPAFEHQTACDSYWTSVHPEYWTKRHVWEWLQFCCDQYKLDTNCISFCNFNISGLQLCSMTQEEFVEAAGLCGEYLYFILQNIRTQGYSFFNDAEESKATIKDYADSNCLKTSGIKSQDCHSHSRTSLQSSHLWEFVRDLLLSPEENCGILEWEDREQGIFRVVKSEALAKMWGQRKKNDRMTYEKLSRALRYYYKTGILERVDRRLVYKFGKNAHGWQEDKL
The settings on record: protein: recombinant; tags: N-terminal GST; dsDNA, one strand shown. The method, boiled down:
as §1

Experiment [17] addresses T12, ETV3 (Homo sapiens, UniProt P41162-2 1-143).
T12 sequence: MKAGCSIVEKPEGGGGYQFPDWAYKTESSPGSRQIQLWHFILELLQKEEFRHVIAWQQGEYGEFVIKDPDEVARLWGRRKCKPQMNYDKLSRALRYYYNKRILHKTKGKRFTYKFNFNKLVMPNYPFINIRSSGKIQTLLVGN
The settings on record: protein: recombinant; tags: N-terminal GST; dsDNA, one strand shown. The method in brief: as §1

The target in experiment [18] is ETV6 (Homo sapiens, UniProt P41212 1-452). As to conditions: protein: recombinant; tags: N-terminal GST; dsDNA, one strand shown. The method, boiled down: as §1
ETV6, sequence (P41212 whole entry): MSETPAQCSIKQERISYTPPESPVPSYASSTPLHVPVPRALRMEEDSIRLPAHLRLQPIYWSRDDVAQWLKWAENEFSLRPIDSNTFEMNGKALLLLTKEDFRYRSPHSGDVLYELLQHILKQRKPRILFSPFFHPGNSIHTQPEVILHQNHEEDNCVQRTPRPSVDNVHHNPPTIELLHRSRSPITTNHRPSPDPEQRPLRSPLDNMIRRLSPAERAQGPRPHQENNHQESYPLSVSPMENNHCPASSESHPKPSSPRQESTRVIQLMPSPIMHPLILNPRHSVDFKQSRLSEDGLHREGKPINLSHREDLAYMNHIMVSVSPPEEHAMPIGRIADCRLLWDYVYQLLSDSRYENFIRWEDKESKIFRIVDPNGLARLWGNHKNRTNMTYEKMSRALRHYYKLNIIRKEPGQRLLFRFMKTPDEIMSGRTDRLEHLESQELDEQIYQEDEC

ELF4, sequence (Q99607 whole entry): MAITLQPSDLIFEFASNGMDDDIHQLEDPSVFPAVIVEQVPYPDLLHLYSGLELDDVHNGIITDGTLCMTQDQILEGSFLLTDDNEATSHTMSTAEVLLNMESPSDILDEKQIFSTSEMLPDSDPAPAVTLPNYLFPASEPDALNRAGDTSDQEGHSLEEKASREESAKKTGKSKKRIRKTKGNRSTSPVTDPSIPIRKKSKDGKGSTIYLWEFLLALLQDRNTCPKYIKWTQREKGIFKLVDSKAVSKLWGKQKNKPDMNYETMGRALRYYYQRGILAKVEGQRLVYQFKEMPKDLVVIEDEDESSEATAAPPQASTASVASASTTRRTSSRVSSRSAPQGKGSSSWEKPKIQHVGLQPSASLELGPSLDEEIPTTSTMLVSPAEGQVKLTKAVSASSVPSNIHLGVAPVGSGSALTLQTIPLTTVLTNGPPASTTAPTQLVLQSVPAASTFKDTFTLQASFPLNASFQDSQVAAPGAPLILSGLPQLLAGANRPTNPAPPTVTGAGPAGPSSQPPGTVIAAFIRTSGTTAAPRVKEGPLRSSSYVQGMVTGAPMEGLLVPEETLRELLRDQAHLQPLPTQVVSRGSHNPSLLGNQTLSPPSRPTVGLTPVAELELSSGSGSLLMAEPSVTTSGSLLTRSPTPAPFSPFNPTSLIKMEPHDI
HSF1, sequence (Q00613 whole entry): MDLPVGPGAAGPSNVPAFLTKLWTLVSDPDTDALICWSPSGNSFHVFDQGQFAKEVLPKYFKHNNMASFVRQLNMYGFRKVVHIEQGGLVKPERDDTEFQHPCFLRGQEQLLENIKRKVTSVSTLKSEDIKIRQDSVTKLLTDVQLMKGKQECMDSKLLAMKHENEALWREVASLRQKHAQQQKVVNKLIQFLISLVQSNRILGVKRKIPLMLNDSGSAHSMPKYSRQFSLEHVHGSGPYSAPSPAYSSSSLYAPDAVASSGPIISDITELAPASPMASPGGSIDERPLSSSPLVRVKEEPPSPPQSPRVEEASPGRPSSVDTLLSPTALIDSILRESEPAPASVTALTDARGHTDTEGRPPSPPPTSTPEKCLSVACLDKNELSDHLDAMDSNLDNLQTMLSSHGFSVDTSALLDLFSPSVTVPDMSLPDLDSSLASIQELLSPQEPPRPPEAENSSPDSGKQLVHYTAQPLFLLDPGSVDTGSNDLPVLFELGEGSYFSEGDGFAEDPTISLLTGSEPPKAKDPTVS
CRX, sequence (O43186 whole entry): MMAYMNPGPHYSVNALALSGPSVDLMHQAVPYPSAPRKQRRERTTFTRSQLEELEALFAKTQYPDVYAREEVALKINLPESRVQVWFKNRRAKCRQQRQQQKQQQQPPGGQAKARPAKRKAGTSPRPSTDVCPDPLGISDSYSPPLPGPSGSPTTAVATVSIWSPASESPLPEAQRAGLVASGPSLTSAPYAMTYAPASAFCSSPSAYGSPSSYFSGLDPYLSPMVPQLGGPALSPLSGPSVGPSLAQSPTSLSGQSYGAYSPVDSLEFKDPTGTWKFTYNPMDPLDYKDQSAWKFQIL
ETV5, sequence (P41161 whole entry): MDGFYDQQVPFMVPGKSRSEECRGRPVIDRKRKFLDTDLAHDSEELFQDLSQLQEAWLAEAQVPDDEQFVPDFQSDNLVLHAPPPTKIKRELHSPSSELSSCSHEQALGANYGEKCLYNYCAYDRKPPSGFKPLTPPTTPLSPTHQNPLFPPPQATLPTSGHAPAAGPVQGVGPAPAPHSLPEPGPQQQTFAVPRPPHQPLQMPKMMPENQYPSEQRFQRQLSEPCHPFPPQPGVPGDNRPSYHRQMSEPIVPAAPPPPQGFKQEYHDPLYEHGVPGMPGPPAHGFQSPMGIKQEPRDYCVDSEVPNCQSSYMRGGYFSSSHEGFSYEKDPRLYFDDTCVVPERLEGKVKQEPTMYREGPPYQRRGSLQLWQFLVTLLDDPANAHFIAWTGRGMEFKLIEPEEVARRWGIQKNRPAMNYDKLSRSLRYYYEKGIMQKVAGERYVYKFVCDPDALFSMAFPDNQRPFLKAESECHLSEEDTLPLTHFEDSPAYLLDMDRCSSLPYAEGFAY
ETV1, sequence (P50549 whole entry): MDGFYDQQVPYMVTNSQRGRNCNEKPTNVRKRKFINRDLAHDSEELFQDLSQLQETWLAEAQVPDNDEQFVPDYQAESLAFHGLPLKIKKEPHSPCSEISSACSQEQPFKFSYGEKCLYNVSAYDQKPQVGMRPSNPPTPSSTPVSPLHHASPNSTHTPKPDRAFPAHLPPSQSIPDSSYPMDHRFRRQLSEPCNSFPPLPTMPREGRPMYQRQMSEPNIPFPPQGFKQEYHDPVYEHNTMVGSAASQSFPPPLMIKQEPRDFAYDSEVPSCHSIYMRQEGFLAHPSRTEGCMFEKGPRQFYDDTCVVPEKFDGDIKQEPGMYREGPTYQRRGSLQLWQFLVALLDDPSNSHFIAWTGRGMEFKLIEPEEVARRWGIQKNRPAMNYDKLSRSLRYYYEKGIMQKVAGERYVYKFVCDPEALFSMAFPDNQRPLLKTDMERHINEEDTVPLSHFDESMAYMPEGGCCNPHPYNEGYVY

For the sequence TTTATC, the binding signal in [1] is 1.14 fold enrichment (6-mer frequency, TF over GST control); in experiment [2], 1.2 fold enrichment (6-mer frequency, TF over GST control); in [3], 1.65 fold enrichment (6-mer frequency, TF over GST control); in [4], 1.26 fold enrichment (6-mer frequency, TF over GST control); in [5] it was 1.2 fold enrichment (6-mer frequency, TF over GST control); in experiment [6], 1.4 fold enrichment (6-mer frequency, TF over GST control). Moreover, the binding signal in [7] is 1.24 fold enrichment (6-mer frequency, TF over GST control); in [8], 1.18 fold enrichment (6-mer frequency, TF over GST control); in experiment [9] it was 2.15 fold enrichment (6-mer frequency, TF over GST control); in experiment [10], 1.18 fold enrichment (6-mer frequency, TF over GST control); in [11], 1.19 fold enrichment (6-mer frequency, TF over GST control); in [12], 1.35 fold enrichment (6-mer frequency, TF over GST control). Moreover, the binding signal in [13] is 1.26 fold enrichment (6-mer frequency, TF over GST control); in experiment [14], 1.25 fold enrichment (6-mer frequency, TF over GST control); in [15], 1.22 fold enrichment (6-mer frequency, TF over GST control); in experiment [16], 1.26 fold enrichment (6-mer frequency, TF over GST control); in experiment [17] it was 1.29 fold enrichment (6-mer frequency, TF over GST control); in experiment [18], 1.24 fold enrichment (6-mer frequency, TF over GST control).

The record behind these values is paper PMC7862700, “An all-to-all approach to the identification of sequence-specific readers for epigenetic DNA modifications on cytosine”.
